SMN2 splice up – qHTS Assay for Enhancers of SMN2 Splice Variant Expression; Potency, µM (top dose mostly 46.1 µM), most hits filed as activators; HEK293 SMN2-luciferase splicing reporter, luminescence, 30-36 h; actives 2.8% (n = 210,000); further: nearly all actives have a fitted effect of over 55% in size
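HEK293 cells carry an SMN2 […]–luciferase reporter in which exon 7 inclusion puts luciferase in frame. Cells were plated 10-12 h before compound addition, then incubated 30-36 h at 37C. ONE-Glo luminescence was read; sodium butyrate at 4.5 mM final served as control.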
ELG1 genotoxic – qHTS screen for small molecules that induce genotoxicity in human embryonic kidney (HEK293T) cells expressing luciferase-tagged ELG1; Potency, µM (titrated, usually from 46 µM), actives largely listed as activators; HEK293T ELG1-luciferase reporter, luminescence, 16 h; actives 1.3% (n = 330,000); further: nearly all actives have a fitted effect of over 60% in size
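After overnight (16 hr) compound treatment at 37 °C, ELG1-luciferase HEK293T cells were lysed with ONE-Glo; luminescence quantified 30 min later at room temperature.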
Luc counter – Counterscreen for Luciferase (Kinase-Glo TM) Inhibition. Luciferin 4-monooxygenase (Photuris pensylvanica), Q27757. Kinase-Glo luciferase, ATP luminescence, 8 min. Potency, µM (top dose mostly 38.3 µM), hits mostly inhibitors. actives 0.28% (n = 200,000). AID 1379, 2008; further: nearly all actives have a fitted effect of over 60% in size
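Recombinant Kinase-Glo luciferase, 10 uM ATP (linear range), luciferin; imidazole pH 7.2 / KCl / MgCl2 / Tween / BSA buffer; 8 min RT; luminescence.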
NPC1 promoter act – qHTS Assay for NPC1 Promoter Activators. Huh7 NPC1 promoter luciferase reporter, 24 h. Potency, µM (doses to about 9.22 µM), usual class: activators. actives 2.4% (n = 320,000); further: nearly all actives have a fitted effect of over 60% in size
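NPC1 promoter–luciferase Huh7 cells; 24 h compound; luminescence.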
FLuc counter – qHTS profiling assay for firefly luciferase inhibitor/activator using purifed enzyme and Km concentrations of substrates (counterscreen for miR-21 project). Luciferin 4-monooxygenase (Photinus pyralis), P08659. purified FLuc, Km substrates, luminescence inhibition. Potency, µM (highest dose often 57.5 µM), actives largely listed as inhibitors. actives 6.9% (n = 360,000); further: nearly all actives have a fitted effect of over 55% in size
Target sequence (P08659 whole entry, looked up): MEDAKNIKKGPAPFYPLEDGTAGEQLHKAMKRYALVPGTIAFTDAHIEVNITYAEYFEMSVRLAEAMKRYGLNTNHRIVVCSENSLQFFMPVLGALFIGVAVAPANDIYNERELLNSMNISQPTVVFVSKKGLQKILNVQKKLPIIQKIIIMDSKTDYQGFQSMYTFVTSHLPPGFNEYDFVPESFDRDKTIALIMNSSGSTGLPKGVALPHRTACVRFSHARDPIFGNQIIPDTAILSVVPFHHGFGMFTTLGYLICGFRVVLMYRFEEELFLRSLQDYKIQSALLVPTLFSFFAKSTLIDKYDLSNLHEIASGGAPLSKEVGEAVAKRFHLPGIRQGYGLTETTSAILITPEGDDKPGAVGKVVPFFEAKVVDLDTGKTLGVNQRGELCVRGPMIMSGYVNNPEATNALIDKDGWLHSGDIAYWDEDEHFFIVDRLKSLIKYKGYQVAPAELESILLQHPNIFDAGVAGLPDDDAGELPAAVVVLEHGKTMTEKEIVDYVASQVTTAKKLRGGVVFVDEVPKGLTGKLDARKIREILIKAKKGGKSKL
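Purified P. pyralis luciferase, 10 nM final, with Km-level 10 uM D-luciferin and 10 uM ATP in 50 mM Tris acetate pH 7.5, 10 mM Mg acetate, 0.01% Tween-20, 0.05% BSA; 6-point qHTS titration about 60 µM downward; luminescence read.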
Rab9 prom act – qHTS Assay for Rab9 Promoter Activators; Huh7 Rab9 promoter-luciferase reporter, luminescence, 24 h; Potency, µM (titrated, usually from 9.22 µM), most hits filed as activators; actives 2.8% (n = 320,000); further: nearly all actives have a fitted effect of over 60% in size
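Rab9 promoter-driven luciferase in stably transfected Huh7 cells; 1500 cells/well rested 2 h, exposed to compound in DMSO for 24 h at 37 °C, 5% CO2. Luminescence read 10 min after adding luciferase reagent at ambient temperature.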
Hits are given with their value; – = inactive; ? = inconclusive; · = not tested or not shown; [ ] = remark or other dose. An excerpt weighted towards active compounds, which were near 7.4% of everything screened. The call rests on the fitted dose curve; in most records, active means well fitted curve in the direction sought with a large enough effect; inconclusive means small, poorly fitted or top-dose-only effect, or another doubt; inactive means no such curve, though single readings can be large; an effect the other way counts as inactive or inconclusive.

SMILES	SMN2 splice up	ELG1 genotoxic	Luc counter	NPC1 promoter act	FLuc counter	Rab9 prom act
COC(CNC(=O)c1ccc2c3c(onc13)-c1ccccc1C2=O)OC	·	?	·	?	15µM	?
COc1ccc(NC(=O)c2ccccc2F)cc1Cl	?	9.2µM	–	2.2µM	9.5µM	2.2µM
Cc1cc(NC(=O)c2ccc3[nH]c(C)c(C)c3c2)ccn1	·	–	·	–	15µM	–
O=C(Nc1ccccc1)C1Cc2ccccc2CN1C(=O)c1ccco1 (stereo unspecified)	–	–	–	–	19µM	–
COc1cccc(C(=O)Nc2cccc(OCC(=O)O)c2)c1	–	–	–	–	24µM	–
Nc1c(-c2ccc(Cl)cc2)cnc2ncnn12	–	–	–	–	–	–
N#Cc1c(/N=C/c2cccs2)sc2c1CCCCC2	–	0.517µM	?	3.55µM	0.379µM	2µM
Cc1ccc(C(=O)Nc2ccc3c(c2)OCO3)cc1NC(=O)c1ccco1	?	–	–	–	?	?
COc1ccc(-c2c(C)nn(-c3ccccc3)c2N)cc1	?	?	–	?	21µM	?
CCOc1ccc2nc(N3CCCC(C(=O)NCCc4ccc(SC)cc4)C3)sc2c1 (stereo unspecified)	20µM	·	·	·	–	·
Cc1ccc(-c2nc3cccnc3s2)cc1NS(C)(=O)=O	·	?	·	?	13µM	?
CCCCC/C=C\C/C=C\C[C@H](O)/C=C/C=C\CCCC(=O)O	–	·	–	·	·	·
CCOc1cc(C(=O)Nc2ccc3oc(-c4ccc(CC)cc4)nc3c2)cc(OCC)c1OCC	–	·	·	·	–	·
CCOCCCNc1nc2ccccc2[nH]1	–	–	–	–	–	–
CC(C)Oc1ccc(C(=O)Nc2ccc(NC(=O)c3ccco3)c(Cl)c2)cc1	–	–	–	?	0.536µM	?
O=C(Nc1ccc(-c2noc(-c3ccccc3F)n2)cc1)c1cccs1	14.1µM	?	–	?	?	1.58µM
CCOC(=O)c1c(C)[nH]c(C)c1S(=O)(=O)N1CCCC(C(=O)Nc2ccc(F)cc2F)C1 (stereo unspecified)	·	·	·	·	–	·
CN(C(=O)c1ccccc1C(=O)OCC(=O)c1ccc(F)cc1)c1ccccc1	·	–	·	–	?	–
CC(=O)Nc1ccc(N/C=C(\C=O)c2nc3ccccc3o2)cc1	·	–	–	–	–	–
CCOc1ccc(CCNCc2c(C(=O)O)n(Cc3ccc(C)cc3)c3cc(OC)ccc23)cc1	·	·	·	·	–	·
CC(=O)c1c(C)[nH]c(C(=O)Nc2cc(C)ccc2C)c1C	–	–	–	–	–	–
Cc1ccc(/C=C2\SC(=S)N(/N=C/c3cc([N+](=O)[O-])ccc3O)C2=O)o1	·	–	·	–	23.9µM	–
Cc1ccc2nc(-c3ccc(C)o3)c(Nc3ccc4c(c3)OCCO4)n2c1	8.91µM	·	·	·	21.3µM	·
Fc1ccc(C2=CC(c3cccs3)n3nnnc3N2)cc1 (stereo unspecified)	·	–	·	–	–	–
Cc1c(CC(=O)O)c(=O)oc2cc(OCc3nn[nH]n3)ccc12	–	–	–	–	–	–
SMILES	SMN2 splice up	ELG1 genotoxic	Luc counter	NPC1 promoter act	FLuc counter	Rab9 prom act
CCCc1noc(-c2cccc([N+](=O)[O-])c2)n1	–	–	–	–	–	–
Cn1nnnc1SCc1nc2ccccc2s1	?	–	–	–	?	?
CCC(C)NC(=O)c1cc(-c2ccccc2O)on1 (stereo unspecified)	–	?	–	–	?	?
CCS(=O)(=O)Nc1cc(-c2cn3ccc(C)cc3n2)ccc1C	?	·	·	·	12µM	·
CC(=O)N1c2ccc(S(=O)(=O)NCc3ccc(Cl)cc3)cc2CC1C (stereo unspecified)	·	·	·	·	–	·
COc1ccc(OC(=O)c2ccc3nsnc3c2)cc1	–	–	–	–	7.6µM	–
CC1CCN(S(=O)(=O)c2ccc3c(ccc(=O)n3CC(=O)Nc3cccc(F)c3)c2)CC1	·	·	·	·	–	·
Cc1cccc(-n2ncc(C(=O)N3CCN(Cc4ccccc4)CC3)c2C2CCN(C(=O)OC(C)(C)C)CC2)c1	·	·	·	·	–	·

Compound activity (PubChem BioAssay)
